{"source": "the supplement of paper PMC5940239"}
{"test_system": "Madurella mycetomatis MM55", "experiment": "not given", "details": "7 days", "units": {"IC50": "µM"}}
{"compound": "CO/N=C(\\C(=O)OC)c1ccccc1CO/N=C(\\C)c1cccc(C(F)(F)F)c1", "IC50": 1.05}
{"compound": "CO/C=C(/C(=O)OC)c1ccccc1Oc1cc(Oc2ccccc2C#N)ncn1", "IC50": 0.6}
{"compound": "Nc1c2c(nc3sc4c(c13)CCCC4)CCCC2", "IC50": 9.7}
{"compound": "Cc1cccc(C(=O)Nc2ccnc(N(C)C3CCN(CC(C)C)CC3)c2)c1", "IC50": 26.2}
{"compound": "CC1(C)OB(O)c2ccc(C3=NOC(c4cc(Cl)c(F)c(Cl)c4)(C(F)(F)F)C3)cc21", "note": "(stereo not given)", "IC50": 11.7}
{"test_system": "Madurella mycetomatis MM55", "experiment": "IC90; higher = less potent", "details": "7 days", "units": {"IC90": "µM"}}
{"compound": "CO/N=C(\\C(=O)OC)c1ccccc1CO/N=C(\\C)c1cccc(C(F)(F)F)c1", "IC90": 28.1}
{"compound": "CO/C=C(/C(=O)OC)c1ccccc1Oc1cc(Oc2ccccc2C#N)ncn1", "IC90": 20.4}
{"compound": "Nc1c2c(nc3sc4c(c13)CCCC4)CCCC2", "IC90": 16.4}
{"compound": "Cc1cccc(C(=O)Nc2ccnc(N(C)C3CCN(CC(C)C)CC3)c2)c1", "IC90": 53.4}
{"compound": "CC1(C)OB(O)c2ccc(C3=NOC(c4cc(Cl)c(F)c(Cl)c4)(C(F)(F)F)C3)cc21", "note": "(stereo not given)", "IC90": 19.4}
